This is part of a sample that, as a whole, favours compounds with a hit. Of some 79,000 tested, about 15% had one in any assay. Values without a mark were called inactive. Cut-off read from the data, not from the text of the source: active = growth inhibition above about 70%; inactive = the rest.
Assay: NCI Yeast Anticancer Drug Screen. Data for the cln2 rad14 strain (AID 165);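 note: 0% = growth equal to vehicle treated cultures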
Conditions: S. cerevisiae cln2 rad14 strain, at 50.0 µM, hits give high values
Outline: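 Readout is yeast growth inhibition versus vehicle-treated controls, using a strain with cln2 and rad14 alterations exposed to compound.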
With `COc1cc([N+](=O)[O-])cc2c1OC1(C=C2)Oc2ccccc2N1C` (configuration not stated) the growth inhibition was -16.8%. With `COc1ccc2nc3cc([N+](=O)[O-])ccc3c(Nc3ccc(S(=O)(=O)N=C(N)N)cc3)c2c1` the growth inhibition was 12.8%. With `CN(C)c1ccc(N=Nc2ccc(S(=O)(=O)O)cc2)cc1.CN(C)c1ccc(N=Nc2ccc(S(=O)(=O)O)cc2)cc1.[NH-]C1CCCCC1[NH-].[Pt+2]` the growth inhibition was -9.15%. For `CC1c2ncnc(N)c2CN1C(=O)c1ccccc1` (configuration not stated), the growth inhibition was -20.2%. Molecule `CC(=O)c1cccc(C(C)=O)c1N=Cc1ccc(Cl)cc1` has a growth inhibition of -11.8%. `O=C(/C=C\c1ccccc1)c1ccc(-c2ccc([N+](=O)[O-])cc2)cc1` gave a growth inhibition of -3.65%. For `CC(NC(=O)OC(C)(C)C)C(=O)C(N)=O` (configuration not stated), the growth inhibition was 19.1%.

From PubChem BioAssay (NCI)
